Assay results published in PMC4336329 (PLoS ONE, 2015).
About 14,000 (4.5%) of roughly 310,000 compounds showed an effect of 50% or more. Effects have a minus sign here. Shown is part of a subset that was picked to be rich in strong results.
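Further: peak tail current of the secondary pulse compared with the same well before compound.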

These compounds were tested against human ether-à-go-go-related gene (hERG) potassium channel (human, UniProt Q12809) (assay: primary screen, population patch clamp on CHO cells stably expressing hERG; higher = less effect of the substance).
Sequence of human ether-à-go-go-related gene (hERG) potassium channel (Q12809 whole entry, looked up): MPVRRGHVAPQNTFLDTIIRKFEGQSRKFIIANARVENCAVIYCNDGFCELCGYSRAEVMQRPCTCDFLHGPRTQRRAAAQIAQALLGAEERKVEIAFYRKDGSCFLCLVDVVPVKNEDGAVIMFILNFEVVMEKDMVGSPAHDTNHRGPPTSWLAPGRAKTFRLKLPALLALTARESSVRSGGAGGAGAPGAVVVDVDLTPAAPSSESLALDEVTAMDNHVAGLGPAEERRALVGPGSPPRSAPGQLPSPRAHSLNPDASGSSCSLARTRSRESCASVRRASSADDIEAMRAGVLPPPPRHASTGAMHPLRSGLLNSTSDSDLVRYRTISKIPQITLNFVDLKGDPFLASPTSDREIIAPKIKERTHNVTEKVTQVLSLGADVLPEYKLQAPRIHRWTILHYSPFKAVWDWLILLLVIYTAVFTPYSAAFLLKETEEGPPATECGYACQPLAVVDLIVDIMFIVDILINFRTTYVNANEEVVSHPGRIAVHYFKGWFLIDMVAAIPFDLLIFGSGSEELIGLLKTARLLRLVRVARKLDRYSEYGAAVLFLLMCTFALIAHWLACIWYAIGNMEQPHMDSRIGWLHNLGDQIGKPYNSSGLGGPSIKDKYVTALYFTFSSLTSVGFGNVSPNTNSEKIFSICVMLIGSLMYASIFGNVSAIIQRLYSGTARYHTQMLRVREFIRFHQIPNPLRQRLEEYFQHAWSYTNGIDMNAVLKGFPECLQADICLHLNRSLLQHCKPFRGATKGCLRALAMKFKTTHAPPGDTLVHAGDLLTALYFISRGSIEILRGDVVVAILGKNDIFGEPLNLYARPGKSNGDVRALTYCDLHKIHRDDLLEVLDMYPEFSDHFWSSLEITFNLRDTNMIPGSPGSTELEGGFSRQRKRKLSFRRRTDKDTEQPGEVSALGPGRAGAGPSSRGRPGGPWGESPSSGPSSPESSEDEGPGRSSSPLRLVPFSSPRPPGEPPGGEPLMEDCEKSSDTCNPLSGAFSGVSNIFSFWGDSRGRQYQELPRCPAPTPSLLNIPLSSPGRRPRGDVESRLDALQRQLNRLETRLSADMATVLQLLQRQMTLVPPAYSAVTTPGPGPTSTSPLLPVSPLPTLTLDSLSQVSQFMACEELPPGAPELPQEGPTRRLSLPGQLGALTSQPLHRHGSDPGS
With O=C(CNS(=O)(=O)c1ccccc1)NCC(=O)OCc1ccccc1F the “hERG current change (%, negative = inhibition) at 10uM” value was 13.7%. CN(CC(=O)NCc1cccnc1)S(=O)(=O)c1ccc(F)cc1 was tested, and the “hERG current change (%, negative = inhibition) at 10uM” value was 21.3%. CN(C)N1C(=O)CC(N2CCCCC2)C1=O (stereo not shown) was tested, and the “hERG current change (%, negative = inhibition) at 10uM” value was 6.08%. In the case of Cc1ccc(NC(=O)N2CCC(NC(=O)C(C)(C)C)CC2)cc1, the “hERG current change (%, negative = inhibition) at 10uM” value is reported as 10.1%. CCN1CCN(c2nc3c(c(=O)n(C)c(=O)n3C)n2CCSc2ncccn2)CC1 was tested, and the “hERG current change (%, negative = inhibition) at 10uM” value was 3.51%. For O=C(CSc1nc(-c2ccco2)cc(C(F)(F)F)n1)N1CCN(Cc2ccccc2)CC1, the “hERG current change (%, negative = inhibition) at 10uM” value was -58.8%. With CCOc1cc(/C=C/c2ccc3cccc([N+](=O)[O-])c3n2)ccc1OCC(=O)N(C)C the “hERG current change (%, negative = inhibition) at 10uM” value was -33.4%. In the case of CN(C)S(=O)(=O)c1cccc(NC(=O)c2cccc(S(=O)(=O)N3CCCCC3)c2)c1, the “hERG current change (%, negative = inhibition) at 10uM” value is reported as -27.9%. With Cc1ccc(S(=O)(=O)N2CCCCC2)cc1NC(=O)COC(=O)C1CC2C=CC1C2 (stereo not shown) the “hERG current change (%, negative = inhibition) at 10uM” value was -62%. In the case of COc1cccc(/C=N/Nc2ncc(C(F)(F)F)cc2Cl)c1O, the “hERG current change (%, negative = inhibition) at 10uM” value is reported as 36.1%. For COc1ccc2[nH]c3c(NCCN4CCCCC4)ncnc3c2c1, the “hERG current change (%, negative = inhibition) at 10uM” value was -55.9%. Cc1ccc(NC(=O)c2cccc(S(=O)(=O)N3CCN(c4ccccc4)CC3)c2)nc1 was tested, and the “hERG current change (%, negative = inhibition) at 10uM” value was -1.19%. O=C(NCc1ccc2c(c1)OCO2)C1Cc2ccccc2CN1C(=O)c1ccco1 (stereo not shown) was tested, and the “hERG current change (%, negative = inhibition) at 10uM” value was -59%. C=CCNc1oc(Cc2cccc3ccccc23)nc1C#N was tested, and the “hERG current change (%, negative = inhibition) at 10uM” value was -14.7%. In the case of CCc1ccc(NC(=O)Nc2ccc3c(c2)N(C)C(=O)CS3)cc1, the “hERG current change (%, negative = inhibition) at 10uM” value is reported as 7.64%. In the case of CCOc1ccccc1C1CC(=O)Nc2cc(OC)c(OC)c(OC)c21 (stereo not shown), the “hERG current change (%, negative = inhibition) at 10uM” value is reported as 19.6%. In the case of CC1CCc2cc(F)ccc2N1C(=O)c1ccncc1 (stereo not shown), the “hERG current change (%, negative = inhibition) at 10uM” value is reported as 7.7%. CCOP(=S)(OCC)SCC(=O)NC(C(=O)O)C(C)C (stereo not shown) was tested, and the “hERG current change (%, negative = inhibition) at 10uM” value was 7.13%. In the case of CC(C)N(Cc1nccn1C)C(=O)c1cc(COc2ccc(F)cc2Cl)on1, the “hERG current change (%, negative = inhibition) at 10uM” value is reported as 0.188%. With CN1CCN(C(=O)/C=C/c2ccc(Cl)c(Cl)c2)CC1 the “hERG current change (%, negative = inhibition) at 10uM” value was -23%. With COc1ccnc(Oc2ccc(F)cc2)c1C(=O)N/C=N/OCc1c(Cl)cccc1Cl the “hERG current change (%, negative = inhibition) at 10uM” value was -5.9%. With Cc1ccc(OCC(O)CN2CCN(CC(O)COC(C)C)CC2)c(C(C)(C)C)c1 (stereo not shown) the “hERG current change (%, negative = inhibition) at 10uM” value was -65.2%. With Cc1cc(-c2cccs2)c2c(N)c(C(=O)c3ccc4c(c3)OCO4)sc2n1 the “hERG current change (%, negative = inhibition) at 10uM” value was 5.2%. With O=C(CSc1nnc(-c2cccnc2)n1Cc1ccco1)c1ccc(Cl)cc1 the “hERG current change (%, negative = inhibition) at 10uM” value was -63.6%. Cc1cccc(CS(=O)(=O)c2ncc(CO)n2C)c1 was tested, and the “hERG current change (%, negative = inhibition) at 10uM” value was 16%. In the case of C[C@H]1CN=C2N(CCNC(=O)CCC3CCCCC3)[C@H](Cc3ccc(O)cc3)CN21, the “hERG current change (%, negative = inhibition) at 10uM” value is reported as 9.65%. In the case of CCOc1ccc(CN2CCC(Cc3ccccc3)CC2)cc1, the “hERG current change (%, negative = inhibition) at 10uM” value is reported as -78.3%. With Cc1ccc(N(C(=O)c2csnn2)C(C(=O)NC2CCCCC2)c2cccnc2)c(C)c1 (stereo not shown) the “hERG current change (%, negative = inhibition) at 10uM” value was -5.38%. For COCCCNCCCOc1ccc(Cl)cc1C(C)(C)C, the “hERG current change (%, negative = inhibition) at 10uM” value was -57.5%. With COc1ccc(C(=O)Nc2ccnn2C2CCN(Cc3ccncc3)CC2)cc1 the “hERG current change (%, negative = inhibition) at 10uM” value was -8.86%. In the case of Cn1c(SCc2nc3ccccc3c(=O)[nH]2)nc2ccccc21, the “hERG current change (%, negative = inhibition) at 10uM” value is reported as 0.933%. With O=C(C[n+]1cc(-c2ccccc2)n2c1CCCCC2)c1ccc(Cl)cc1.[Br-] the “hERG current change (%, negative = inhibition) at 10uM” value was -23.4%. In the case of COc1cccc(CNC(=O)c2ccc(CS(=O)(=O)Cc3ccc(C)cc3)o2)c1, the “hERG current change (%, negative = inhibition) at 10uM” value is reported as -12.8%. With NS(=O)(=O)c1cccc(C(=O)NC2CCSc3ccccc32)c1 (stereo not shown) the “hERG current change (%, negative = inhibition) at 10uM” value was 7.91%. For CCCCCCn1c(=O)c(C(=O)Nc2cnccn2)c(O)c2ccccc21, the “hERG current change (%, negative = inhibition) at 10uM” value was 1.2%. For O=[N+]([O-])c1ccccc1S(=O)(=O)N1CCN(C2CCCC2)CC1, the “hERG current change (%, negative = inhibition) at 10uM” value was 0.58%. O=C(Nc1ccncc1)c1cccc(S(=O)(=O)N2CCN(c3ccc(F)cc3)CC2)c1 was tested, and the “hERG current change (%, negative = inhibition) at 10uM” value was -82.9%. In the case of COc1ccc(S(=O)(=O)N2CCOC2CNC(=O)C(=O)NCc2ccncc2)cc1OC (stereo not shown), the “hERG current change (%, negative = inhibition) at 10uM” value is reported as 10.3%. CCN(CC)S(=O)(=O)c1ccc(-c2nnc(SCC(C)=O)o2)cc1 was tested, and the “hERG current change (%, negative = inhibition) at 10uM” value was -8.48%. With CCOC(=O)C1CCCN(C2CC(=O)N(c3ccc(C(C)C)cc3)C2=O)C1 (stereo not shown) the “hERG current change (%, negative = inhibition) at 10uM” value was -10%. For COc1ccc(N2CC(C(=O)Nc3c(C(N)=O)oc4ccccc34)CC2=O)cc1 (stereo not shown), the “hERG current change (%, negative = inhibition) at 10uM” value was -15%. For CCOc1ccc(-n2c(SCC(N)=O)nnc2-c2ccco2)cc1, the “hERG current change (%, negative = inhibition) at 10uM” value was -1.15%. For CCOC(=O)C1CCN(CCCSc2ccc(Cl)cc2)CC1.Cl, the “hERG current change (%, negative = inhibition) at 10uM” value was -72.7%. CC(=O)Nc1c(C(=O)C2CC2)oc2ccccc12 was tested, and the “hERG current change (%, negative = inhibition) at 10uM” value was -7%. For COCCN1C(=O)C(=O)/C(=C(/O)c2ccc(S(=O)(=O)N3CCOCC3)cc2)C1c1ccc(O)cc1 (stereo not shown), the “hERG current change (%, negative = inhibition) at 10uM” value was 3.78%. Cc1ccc(NC(=O)CCCCCN2C(=O)[C@@H]3Cc4ccccc4CN3C2=O)cc1 was tested, and the “hERG current change (%, negative = inhibition) at 10uM” value was -12.1%. With COc1ccc(/C=N/N=C/c2c[nH]c(=O)c(C#N)c2Nc2ccccc2)cc1 the “hERG current change (%, negative = inhibition) at 10uM” value was 5.81%. CN(C)CCNC(=O)c1sc2nc(-c3ccccc3)cc(C(F)(F)F)c2c1N was tested, and the “hERG current change (%, negative = inhibition) at 10uM” value was -57.8%. For COc1ccc(C(=O)NC(=S)Nc2nc(C)cc(C)n2)cc1Br, the “hERG current change (%, negative = inhibition) at 10uM” value was 23.1%.
